Screening results as filed in PubChem BioAssay.
HCMV inh = qHTS Assay for inhibitors of the human cytomegalovirus (HCMV). HFF cells, HCMV-luciferase reporter, 72 h; stronger effect = lower value. activity change, negative = inhibition, % at 57.5 µM. 410,000 tested, 4.5% active. AID 1259415, 2018; in the data active means activity change below about -60%; inconclusive means no clear call, values can overlap the other calls; inactive means above about -39%
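HFF cells seeded 16 h at 37C, treated with compounds, infected with luciferase-reporter HCMV at MOI 1 PFU/cell; luciferase read at 72 h post infection, normalized to buffer-only and Salinomycin controls.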
MARV entry inh = qHTS for inhibitors of binding or entry into cells for Marburg Virus; Potency, µM (highest dose often 37.8 µM), for inactives: top-dose activity change, negative = inhibition, actives largely listed as inhibitors; 300,000 tested, 1.8% active; Marburg virus pseudotyped entry inhibition, cell reporter; AID 540276, 2011; calls by dose curve; tested in HEK293 cells; further: potency means the concentration at half of the fitted maximal effect
HCV inh = qHTS Assay for Inhibitors of Hepatitis C Virus (HCV); AID 651820, 2012; Potency, µM (titrated, usually from 41.8 µM), for inactives: top-dose activity change, negative = inhibition, most hits filed as inhibitors; 340,000 tested, 3.4% active; Huh7.5.1 HCVcc-Cre infection, luciferase reporter, 44 h; active means well fitted inhibition curve with a large enough effect; inconclusive means small, poorly fitted or top-dose-only effect, or another doubt; inactive means no such curve, though single readings can be large or run the other way; further: potency means the concentration at half of the fitted maximal effect
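1,000 cells/well; 4 h culture; + compound; + HCVcc-Cre (~0.5 moi); 44 h; luciferase substrate, RT 15 min; read 15 sec.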
VACV mCherry inh = qHTS for Stage-Specific Inhibitors of Vaccinia Orthopoxvirus: mCherry Reporter Primary qHTS. Vaccinia virus mCherry reporter infection, fluorescence. Potency, µM (highest dose often 36.5 µM), for the others: at the highest dose activity change, negative = inhibition, hits mostly inhibitors. 310,000 tested, 0.63% active. AID 720579, 2013; calls by dose curve; tested in A549 cells; further: potency means the concentration at half of the fitted maximal effect; nearly all actives have a fitted effect of over 35% in size
LASV entry inh = qHTS for Inhibitors of binding or entry into cells for Lassa Virus | Lassa virus pseudotype entry inhibition, cell reporter | Potency, µM (titrated, usually from 37.9 µM), for inactives: top-dose activity change, negative = inhibition, usual class: inhibitors | 300,000 tested, 1.2% active; calls by dose curve; tested in HEK293 cells; further: potency means the concentration at half of the fitted maximal effect; nearly all actives have a fitted effect of over 50% in size
Vaccinia Venus = qHTS for Stage-Specific Inhibitors of Vaccinia Orthopoxvirus: Venus Reporter Primary qHTS; Vaccinia virus Venus reporter expression, fluorescence; Potency, µM (series often up to 36.5 µM), without a hit: at the top dose activity change, negative = inhibition, usual class: inhibitors; 330,000 tested, 0.46% active; AID 720580, 2013; calls by dose curve; tested in A549 cells; further: potency means the concentration at half of the fitted maximal effect; nearly all actives have a fitted effect of over 30% in size
Active calls of the source: *; ! = not confirmed by another sample; [ ] = remark or other dose. Sampled rows, rich in hits. Any-hit rate of the full collection: about 7.8%. On the % scale 0 is the no-effect control and ±100 the full control effect.

`COc1cccc(/C=N/NC(=O)COc2cccc3cccnc23)c1O` gave HCMV inh -6, MARV entry inh inconclusive, HCV inh inconclusive, VACV mCherry inh 13µM*, LASV entry inh inconclusive and Vaccinia Venus -25%.
`Cc1nn(-c2ccccc2)c2sc(C(=O)Nc3cccc(O)c3)cc12` gave HCMV inh -31, MARV entry inh -44%[46.1 µM], VACV mCherry inh inconclusive, LASV entry inh inconclusive and Vaccinia Venus -23%.
For O=C(CSc1nc(=O)n(Cc2ccco2)c2c1CCC2)Nc1ccccc1C(F)(F)F the results were HCMV inh -38, VACV mCherry inh -10%, LASV entry inh -22%[46.1 µM] and Vaccinia Venus -21%.
`CC(=O)Nc1ccc(NS(=O)(=O)c2ccc3[nH]c4c(c3c2)CCCCC4)cc1` gave HCMV inh 5, VACV mCherry inh inconclusive, LASV entry inh 4%[46.1 µM] and Vaccinia Venus 7.9µM*.
For COc1cccc(Cc2nc3ccccc3nc2SCC(=O)Nc2ccccc2F)c1 the results were HCMV inh -38, VACV mCherry inh inactive, LASV entry inh 7%[46.1 µM] and Vaccinia Venus -20%.
CCC(=O)N1CCc2cc(Br)cc(S(=O)(=O)CCC(=O)N3CCN(c4cccc(C(F)(F)F)c4)CC3)c21 was read as HCMV inh -6, MARV entry inh inconclusive, VACV mCherry inh inactive, LASV entry inh inconclusive and Vaccinia Venus -17%.
Screening O=C(c1cc2c(=O)oc3ccccc3c2s1)N1CCN(c2cccc(Cl)c2)CC1 returned HCMV inh -62*, MARV entry inh 0%[46.1 µM], VACV mCherry inh 4%, LASV entry inh -17%[46.1 µM] and Vaccinia Venus -6%.
`COc1ccc(NC(=O)C2CCCN(c3ncnc4onc(C)c34)C2)cc1OC` (stereo not given) gave HCMV inh -14, VACV mCherry inh inactive, LASV entry inh 7%[46.1 µM] and Vaccinia Venus -6%.
Screening COc1ccc(-n2nc(C(=O)NCC(=O)NCc3ccc(F)cc3)c3ccccc3c2=O)cc1OC returned HCMV inh -18, MARV entry inh inconclusive, HCV inh 13µM*, VACV mCherry inh -29%, LASV entry inh inconclusive and Vaccinia Venus inconclusive.
Screening CC(C)N(Cc1nc(-c2ccc(Cl)cc2)no1)C(=O)c1ccco1 returned HCMV inh -28, MARV entry inh -3%[46.1 µM], VACV mCherry inh -10%, LASV entry inh -2%[46.1 µM] and Vaccinia Venus 2%.
`CCOC(=O)c1cc(-c2ccc(C)cc2)n(CC(=O)Nc2ccc(OC)c(Cl)c2)c1C` gave HCMV inh -91*, MARV entry inh -19%[46.1 µM], VACV mCherry inh -29% and Vaccinia Venus inconclusive.
`Clc1ccccc1-c1nc2c(NCc3ccccc3)nccc2[nH]1` gave HCMV inh 3.
`O=C(/C=C/c1ccccn1)NCC1Cc2cccc(-c3ncccn3)c2O1` (stereo not given) gave VACV mCherry inh 0% and Vaccinia Venus -16%.
For COc1ccccc1-c1noc(-c2ccc(N3CCC(C)CC3)c([N+](=O)[O-])c2)n1 the results were HCMV inh 66, MARV entry inh -24%[46.1 µM], VACV mCherry inh -8%, LASV entry inh 8%[46.1 µM] and Vaccinia Venus -6%.
For COc1cc([N+](=O)[O-])cc(/C=N/NC(=O)C(C)Nc2cccc3ccccc23)c1O (stereo not given) the results were HCMV inh -61*, MARV entry inh -29%, HCV inh 0%, VACV mCherry inh -14%, LASV entry inh -8% and Vaccinia Venus -22%.
`CCCC(=O)Nc1nnc(S(=O)(=O)N(C)Cc2ccc(Cl)cc2)s1` gave HCMV inh 0, VACV mCherry inh -3%, LASV entry inh 7%[46.1 µM] and Vaccinia Venus -8%.
`CCN(CC)CC#CCC(O)(c1ccccc1)c1ccc(Br)cc1` (stereo not given) gave HCMV inh -62*, MARV entry inh 23µM*, HCV inh 10µM* and LASV entry inh inconclusive.
`CCCCn1cnc2c(c(-c3ccccc3)c(-c3ccccc3)n2Cc2ccco2)c1=N` gave HCMV inh -15, MARV entry inh -35%, HCV inh -23%, VACV mCherry inh inactive, LASV entry inh -20% and Vaccinia Venus -20%.
COC(=O)/C=C1\Nc2ccc(Cl)cc2C(=O)NC1=O was read as HCMV inh 18.
Screening COc1cc(C(=O)NC(=S)Nc2ccccc2N2CCCC2)cc(OC)c1OC returned HCMV inh inconclusive, HCV inh 11µM*, VACV mCherry inh inactive[7.34 µM] and Vaccinia Venus 0%[7.34 µM].
`Cc1cc(N2CCOCC2)n2nc(C)c(-c3ccc(Cl)cc3)c2n1` gave HCMV inh inconclusive and HCV inh 11%.
For Cn1cc(SCC(=O)N2CCN(c3ccccc3)CC2)c2ccccc21 the results were HCMV inh -84*, HCV inh inconclusive, VACV mCherry inh -19% and Vaccinia Venus 0%.
For COc1ccc(NC(=O)CSC2=Nc3ccccc3C3=NC(CCC(=O)NCc4ccco4)C(=O)N23)cc1 (stereo not given) the results were HCMV inh -37, VACV mCherry inh -22%, LASV entry inh 22%[46.1 µM] and Vaccinia Venus -14%.
Screening COc1ccc(NS(=O)(=O)c2cc(C)ccc2NC(=O)c2cc(C)oc2C)cc1 returned HCMV inh 5, MARV entry inh inconclusive, HCV inh 13µM*!, LASV entry inh inconclusive and Vaccinia Venus inconclusive.
For O=c1c2ccccc2nc(/C=C/c2ccc(O)c(O)c2)n1-c1ccccc1 the results were HCMV inh 78 and HCV inh -16%.
For Cc1ccc(CSc2nc3ccccc3c(=O)n2C)cc1 the results were HCMV inh -65*, MARV entry inh inconclusive, HCV inh inconclusive, VACV mCherry inh -17%, LASV entry inh -15% and Vaccinia Venus -12%.
